VDR inh = Inhibitors of the vitamin D receptor (VDR): qHTS; Vitamin D3 receptor (Homo sapiens), P11473; VDR-SRC2-3 peptide fluorescence polarization, 2 h; Potency, µM, actives largely listed as inhibitors; 400,000 tested, 0.93% active; AID 504847, 2011
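The screen uses fluorescence polarization to detect compounds that interfere with recruitment of the SRC2-3 coactivator peptide to VDR; plates are read after 2 h at room temperature.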
DT40 TDP1 no CPT = qHTS for Inhibitors of human tyrosyl-DNA phosphodiesterase 1 (TDP1): qHTS in cells in absence of CPT; DT40 Tdp1-/- hTDP1 cells, no CPT, ATP luminescence, 48 h; Potency, µM (highest dose often 46.2 µM), usual class: inhibitors; 420,000 tested, 15% active; further: nearly all actives have a fitted effect of over 55% in size
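Chicken DT40 Tdp1-/- cells stably complemented with human TDP1 were seeded at 400 cells/well with DMSO in place of 20 nM camptothecin. After compound pinning, cells grew at least 48 hr at 37 °C; viability read by CellTiter-Glo luminescence.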
TDP1 block = qHTS Assay for Inhibitors of Tyrosyl-DNA Phosphodiesterase (TDP1). recombinant TDP1, AlphaScreen DNA substrate cleavage. Potency, µM (doses to about 130 µM), usual class: inhibitors. Tyrosyl-DNA phosphodiesterase 1 (Homo sapiens), Q9NUW8. 350,000 tested, 0.28% active; further: nearly all actives have a fitted effect of over 40% in size
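Enzyme-compound mixtures sat 15 min at room temperature, followed by a 5 min reaction with 15 nM final substrate and 10 min with AlphaScreen beads. Recombinant human Tdp1 was used at 1 nM final.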
KAT2A inh = qHTS Assay for Inhibitors of GCN5L2; Potency, µM (titrated, usually from 58.9 µM), hits mostly inhibitors; Histone acetyltransferase KAT2A (Homo sapiens), Q92830; GCN5L2 HAT assay, ThioGlo1 CoA-SH fluorescence; 390,000 tested, 0.21% active
Target sequence (Q92830 whole entry, looked up): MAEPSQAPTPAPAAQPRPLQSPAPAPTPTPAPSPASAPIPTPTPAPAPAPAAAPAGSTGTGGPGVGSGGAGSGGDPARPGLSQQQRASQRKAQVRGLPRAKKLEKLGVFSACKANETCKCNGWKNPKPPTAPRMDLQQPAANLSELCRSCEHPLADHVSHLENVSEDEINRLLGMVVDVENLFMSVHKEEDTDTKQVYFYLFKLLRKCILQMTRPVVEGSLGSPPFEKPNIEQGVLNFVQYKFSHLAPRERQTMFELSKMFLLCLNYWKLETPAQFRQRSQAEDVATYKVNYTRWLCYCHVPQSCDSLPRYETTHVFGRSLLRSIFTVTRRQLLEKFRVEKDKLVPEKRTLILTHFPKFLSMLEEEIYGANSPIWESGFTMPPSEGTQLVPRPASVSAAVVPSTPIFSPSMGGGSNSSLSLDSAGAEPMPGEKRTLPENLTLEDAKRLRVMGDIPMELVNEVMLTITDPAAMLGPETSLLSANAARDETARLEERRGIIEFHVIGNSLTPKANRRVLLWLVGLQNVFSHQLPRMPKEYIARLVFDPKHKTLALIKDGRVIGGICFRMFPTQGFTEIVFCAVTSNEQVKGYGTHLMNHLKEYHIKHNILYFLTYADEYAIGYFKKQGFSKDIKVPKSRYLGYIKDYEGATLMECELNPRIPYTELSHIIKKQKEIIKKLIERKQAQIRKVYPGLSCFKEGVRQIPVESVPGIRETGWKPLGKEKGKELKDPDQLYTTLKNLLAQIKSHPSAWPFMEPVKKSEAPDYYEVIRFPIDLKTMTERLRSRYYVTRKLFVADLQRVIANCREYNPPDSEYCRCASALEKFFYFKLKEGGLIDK
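Titration-based screen in which CoA formation is detected via maleimide probe ThioGlo1 (50uM) turning fluorescent on thiol reaction; substrates H3(1-25) 75uM and acetyl-CoA 70uM, GCN5L2 20nM, 20 min incubation at room temperature.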
PLK1 PBD block = qHTS for Inhibitors of PLK1-PDB (polo-like kinase 1 - polo-box domain): Primary Screen. Potency, µM, usual class: inhibitors. 360,000 tested, 2.8% active. Plk1 PBD binding of FITC phosphopeptide, fluorescence polarization; further: series mostly up to about 57 µM; nearly all actives have a fitted effect of over 65% in size
TDP1 cell CPT = qHTS for Inhibitors of human tyrosyl-DNA phosphodiesterase 1 (TDP1): qHTS in cells in presence of CPT; 420,000 tested, 12% active; AID 686979, 2013; chicken DT40 Tdp1-/-;hTDP1 cells + 20 nM CPT, ATP luminescence, 48 h; Potency, µM (top dose mostly 46.2 µM), most hits filed as inhibitors; further: nearly all actives have a fitted effect of over 55% in size
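Chicken DT40 Tdp1-/- cells complemented with human TDP1, 400 cells/well, exposed to compounds plus 20 nM camptothecin for at least 48 h at 37 C; viability read as ATP content by CellTiter-Glo luminescence.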
A number is an active result; n = inactive; u = inconclusive; x = no result given; [ ] = dose if it differs, or a comment. An excerpt weighted towards active compounds, which were near 18% of everything screened. The call rests on the fitted dose curve; in most records, active means well fitted curve in the direction sought with a large enough effect; inconclusive means small, poorly fitted or top-dose-only effect, or another doubt; inactive means no such curve, though single readings can be large; an effect the other way counts as inactive or inconclusive.

SMILES	VDR inh	DT40 TDP1 no CPT	TDP1 block	KAT2A inh	PLK1 PBD block	TDP1 cell CPT
Cc1cccc(CN2CCN(C(C)C(=O)NC(C)c3ccccc3)CC2)c1 (configuration not stated)	n	n	x	n	n	u
CN=c1scc(-c2ccc(OC)cc2)n1/N=C(\C)c1cccnc1	n	18µM	n	n	n	u
CCCc1c(C)c2ccc(O)c(CN3CCN(c4ccc(F)cc4)CC3)c2oc1=O	n	u	n	n	x	u
CC(=O)C1=C(C)NC(C)=C(C(C)=O)C1c1ccccc1	n	n	n	n	n	n
CCC1OC(=O)C(C)[C@@H](O[C@H]2C[C@@](C)(OC)C(O)C(C)O2)C(C)[C@@H](O[C@@H]2OC(C)CC(N(C)C)C2O)[C@@](C)(O)CC(C)CN(C)C(C)C(O)[C@]1(C)O (some centres not stated)	n	u	n	n	x	u
COc1cc(NC(=O)c2ccc(C)cc2)c(OC)cc1NC(=O)CN1CCOCC1	n	16.4µM	n	n	n	u
COc1cccc(-c2nc3c(C#N)c[nH]n3c2NC2CCCC2)c1OC	n	u	n	n	x	u
O=C(Nc1ccc(N2CCCC2)c(Cl)c1)c1ccco1	n	u	n	n	n	u
O=C(CCn1c(=O)c2ccccc2n(CC(=O)Nc2ccc(F)cc2)c1=O)NCCc1ccccc1	n	n	n[12.3 µM]	n	x	n
CC1CCN(S(=O)(=O)c2ccc3nc(Nc4ccc(C#N)cc4)ccc3c2)CC1	n	21µM	n	n	x	u
O=C(CS(=O)(=O)Cc1ccccc1)N1CCN(Cc2ccc3c(c2)OCO3)CC1	u	u	n	n	27µM	u
COc1ccc(C(=O)N2CCN(c3cccc(Cl)c3)CC2)c(OC)c1	n	11.6µM	n	n	n	16.4µM
O=C(CSCc1cccc(Br)c1)NC1CC1	n	n	n	n	n	n
CCOC(=O)N1CCc2c(sc3c2c(=O)n(-c2ccc(CC)cc2)c(=O)n3Cc2cccc(Cl)c2)C1	n	u	n	n	x	u
CCOC(=O)c1c(C)[nH]c(C)c1C(=O)COc1ncnc2ccccc12	u	u	n	n	11.9µM	u
O=C(NCc1ccccc1)C1c2ccccc2OCC(=O)N1Cc1cccnc1 (configuration not stated)	x	n	x	x	n	n
CCOc1cc(-c2ccccc2)nc2c1CN(S(=O)(=O)c1ccc(C)cc1)C(c1cccc(Cl)c1)C2 (configuration not stated)	x	9.2µM	x	x	n	u
O=C(Nc1ccc(F)c([N+](=O)[O-])c1)c1ccc2c(c1)C(=O)OC2=O	x	x	n	u	x	x
CC(O)CNc1nc2c(c(=O)n(C)c(=O)n2C)n1Cc1cccc(C(F)(F)F)c1 (configuration not stated)	n	25.9µM	n	n	n	u
CCN(CC)C(=O)CSc1nc2cc3c(cc2c(=O)n1CCCCCC(=O)NCc1ccc(OC)cc1)OCO3	n	u	n	n	n	u
O=C(Cc1ccccc1)N[C@@H](Cc1ccccc1)c1nc2ccccc2[nH]1	n	23.1µM	n	n	n	u
CC(C)OCCCNC(=O)c1ccc2c(c1)NC(=O)c1ccccc1S2	n	n	n	n	n	n
COc1cc(Cl)nn(-c2ccccc2)c1=O	u	n	n	n	n	u
Clc1ccc2c(N/N=C/c3cccc(Br)c3)ccnc2c1	n	16µM	n	n	n	16µM
Cc1cc(-c2cc(C)c(N)cc2C)c(C)cc1N	n	u	x	x	n	u
SMILES	VDR inh	DT40 TDP1 no CPT	TDP1 block	KAT2A inh	PLK1 PBD block	TDP1 cell CPT
O=C(CSc1nnc(SCC(=O)c2ccco2)s1)c1ccco1	n	10.3µM	n	n	16.8µM	23.1µM
O=C(NN=C1c2ccccc2-c2ccccc21)c1ccccc1	n	u	20µM	n	n	u
CCOc1ccccc1CNC(=O)CSc1n[nH]c(-c2ccccc2)n1	n	u	n	n	x	u
CC(=O)N1N=C(c2cccc(NS(C)(=O)=O)c2)CC1c1ccc2c(c1)OCO2 (configuration not stated)	n	n	n	n	n	n
CCOC(=O)N1CCN(C(=O)CNC(=O)c2nn(-c3ccc(OC)c(OC)c3)c(=O)c3ccccc23)CC1	n	u	x	n	n	n
CCCSC1=C(C#N)C(c2cccs2)CC(=O)N1 (configuration not stated)	n	u	x	n	24µM	n
CCc1cccc(NC(=O)CSc2ncc3c(n2)-c2cc(Cl)ccc2N(C)S3(=O)=O)c1	n	u	n	n	x	u
COc1ccc(C2=NN(C(=O)c3ccco3)C(c3ccco3)C2)cc1OC (configuration not stated)	n	18µM	n	n	n	29µM
CCC(SC1=N/C(=C/c2ccccc2OC)C(=O)N1c1ccccc1)C(=O)Nc1cc(C)on1 (configuration not stated)	n	8.2µM	n	u	n	11.6µM
COc1ccc(C(=O)Nc2ccc(NC(=O)Cc3ccccc3)cn2)cc1	n	n	n	n	n	n
CCOC(=O)C1CCCN(c2cc(C)nc3cc(-c4ccc(Cl)cc4)nn23)C1 (configuration not stated)	n	23.1µM	n	n	n	u
COc1ccc(N(C)S(=O)(=O)c2ccc(Cl)c(C(=O)NCC(C)(C)N3CCOCC3)c2)cc1	n	9.2µM	n	n	n	9.2µM
COC(=O)c1ccc(-c2cccc3c2OC(CNC(=O)/C=C/c2ccc(OC)c(OC)c2)C3)nc1 (configuration not stated)	x	n	x	x	x	u
CCN(C(=O)CN1CCOCC1)c1c(N)n(Cc2ccccc2)c(=O)[nH]c1=O	n	n	n	n	n	n
CCOC(=O)c1cc(-c2ccccc2)n(CC(=O)Nc2cc(OC)cc(OC)c2)c1C	n	16.4µM	n	n	n	20.6µM
CCn1ccc2cc(S(=O)(=O)N3CCCN(C(=O)Nc4ccccc4F)CC3)ccc21	n	x	n	n	x	x
COC(=O)c1ccc(-c2ccc([C@H]3[C@H]4C=CC[C@@H](C)[C@@H]4C(=O)N3Cc3ccccc3)c(F)c2)cc1	n	3.26µM	n	n	n	6.51µM
CCN(CC)C(=O)C1=C(C)N(Cc2ccccc2)C(=O)C(CC(=O)NC2CC2)C1 (configuration not stated)	x	u	x	x	n	u
Cc1ccc(CNC(=O)c2ccc3c(O)c(S(=O)(=O)c4ccc(Cl)cc4)c(=O)[nH]c3c2)cc1	n	n	n	n	x	n
CN(C(=O)CCc1ccccc1F)C1CCCN(Cc2ccccc2F)C1 (configuration not stated)	35µM	16µM	x	n	3.4µM	18µM
CCn1c(/C=C/N(C(C)=O)c2ccccc2)[n+](CCCS(=O)(=O)[O-])c2cc(Cl)c(Cl)cc21	n	n	n	n	n	n
CC(O)CNc1nc2c(c(=O)n(C)c(=O)n2C)n1C/C=C/c1ccccc1 (configuration not stated)	n	9.2µM	n	n	n	8.2µM
CCN1CCN(Cc2ccc(NC(=O)c3cc(NC(=O)C(=O)c4c[nH]c5ccccc45)cc(OC)c3)cc2C(F)(F)F)CC1	n	20.6µM	n	n	n	23.1µM
